This note sets out measurements from PubChem BioAssay.

Molecules are shown by their SMILES. Results filed as inconclusive are left out. Active and inactive are the calls of the source.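 The calls were made as follows, unless noted: active = viability at or under a set limit in both replicates, limit being median viability minus 3 SD (cut at about 48% in these data, passing the limit was not always enough); inconclusive = at or under the limit in just one replicate; inactive = at or above the limit in both replicates.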

The nature of assay [1]: Her2 expression decrease, cell viability multiplex – SKBR3 breast tumor cells, AlphaScreen, ATP viability, primary screen (AID 461;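 active = Her2 level under about 52% in both replicate screens, with viability over 70% of control, limit read from the data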;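 as to Her2 level: lower value means less Her2 protein in the cells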;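 as to viability: percent of carrier control wells set as 100% viability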). To be noted: SKBR3 Her2 protein level, 18-24 h, measured here: SKBR3 viability, ATP luminescence, at 10 µM. (Alpha assays give light when donor and acceptor beads are brought close together.)
The target in assay [2] is Receptor tyrosine-protein kinase erbB-2 (Homo sapiens) (UniProt P04626). The description is as above. To be noted: 18-24 h, at 10 µM, stronger effect = lower value.
Assay [3] can be described thus: reduced viability of SK-BR-3 breast cancer cells – cell-based, 24 h, human, pilot screen (AID 572;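 active = viability at or below 10% of carrier control in both of two separate runs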;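 also: compound exposure lasted between 18 and 24 h rather than exactly 24 h; 100% = carrier-treated control wells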). To be noted: SK-BR-3 viability, CellTiter-Glo luminescence, at 10 µM, stronger effect = lower value. Background: ATP-based viability assays read luminescence as a measure of living cells.
A short description of assay [4]: HUVEC growth inhibition – cell-based, human, primary screen (AID 575;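 active = viability at or below 30% in both replicate assays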;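 also: 100% = median of untreated cell wells with 0.1% DMSO on each plate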). To be noted: HUVEC proliferation, CellTiter-Glo luminescence, 72 h; at 10 µM; stronger effect = lower value.
The nature of assay [5]: H69AR cell proliferation blockers – human, duplicate replicates, primary screen (AID 580).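 Also: 100% = mean luminescence of untreated wells and 0% = no signal.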 To be noted: H69AR lung tumor cells viability, ATP luminescence, 72 h; at 10 µM; stronger effect = lower value.
The nature of assay [6]: MRP1 drug-resistance reversers in H69AR cells – cell-based, doxorubicin co-treatment, pilot screen (AID 601;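 active = viability loss from added drug above about 55%, and viability with drug at most 40%, in both replicates, limit read from the data, passing the limit was not always enough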). To be noted: CellTiter-Glo, 72 h, at 10 µM; for differential viability (reversal): stronger effect = higher value.
The nature of assay [7]: yeast transport mutant growth inhibition pilot in 384-well plates, post-Golgi transport modulator project (AID 636; in the data active = inhibition above about 31%). To be noted: absorbance 615 nm, about 18 h, stronger effect = higher value.
Assay [8] in a line: growth suppression of yeast trafficking mutant, preliminary HTS, modulators of trafficking downstream of Golgi apparatus project, 1536-format plate, OD 615 nm (AID 637; in the data active = inhibition above about 30%). To be noted: yeast transport mutant growth, absorbance 615 nm, 18 h; stronger effect = higher value.
A short description of assay [9]: S. cerevisiae growth inhibition in permissive medium (OD615), pilot counter-assay for S. cerevisiae lifespan shortening project, permissive growth control (AID 705;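 active = growth inhibition above 25% in both replicates, a cutoff set 3 SD above the mean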). To be noted: OD615, 24 h, at 10 µM, stronger effect = higher value.
The nature of assay [10]: S. cerevisiae growth inhibition in restrictive medium, OD615, pilot screen, restrictive growth control, yeast lifespan reduction project (AID 706;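 active = growth inhibition above a set limit, 3 SD over mean compound inhibition, in both replicates, cut at about 43% in these data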;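 also: modified DeaD lifespan yeast strain shifted to restrictive glucose medium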). To be noted: OD615, 48 h, at 10 µM, stronger effect = higher value.
Assay [11] in a line: doxorubicin toxicity protection in MRP-1 cells – H69AR cells, CellTiter-Glo, duplicate, MRP-1 activator project, pilot screen (AID 807;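 active = viability increase at or above a cutoff of the median across tested compounds plus 3 SD, cut at about 8.5% in these data, passing the limit was not always enough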;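 also: compound pretreatment 18-22 h then 72 h combined with doxorubicin; 0% = doxorubicin alone and 100% = vehicle without doxorubicin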). To be noted: H69AR viability with doxorubicin, CellTiter-Glo luminescence; at 10 µM; stronger effect = higher value.
Assay [12] can be described thus: viability of HCT116 without oncogenic beta-catenin – human colon tumor cells, pilot screen (AID 823;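 active = cell viability at or below a set limit in both duplicate runs, the limit being the all-compound median minus 4 SD, cut at about 23% in these data, passing the limit was not always enough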;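 also: 0% = wells killed by 20 µM Hyamine and 100% = untreated DMSO cell wells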). To be noted: HCT116 beta-catenin knockout viability, CellTiter-Glo, 60 h; at 10 µM; stronger effect = lower value.
Assay [13] is described as follows: viability of PTEN-null HCT116 cells – cell-based, HCT116 clonal line, CellTiter-Glo, pilot screen (AID 824;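 active = viability at or below 27.92% in each of two runs, the all-compound median minus 4 SD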;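 also: 0% = 20 µM Hyamine control and 100% = vehicle cell control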). To be noted: HCT116 PTEN-deleted viability, 60 h, at 10 µM, stronger effect = lower value.
Assay [14] in a line: RAM pathway blockade in budding yeast – dse1pr::URA3 reporter, 5-FOA selection, pilot screen (AID 869;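 active = inhibition over a set limit, the all-compound mean plus 3 SD, in both replicate runs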;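 also: 0% = DMSO wells with no growth and 100% = 10 µM 1-NA-PP1 with full growth; RAM network block rescues cells from 5-FOA so hits raise OD615 growth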). To be noted: S. cerevisiae dse1pr::URA3 5-FOA growth, OD615, 2 d; at 10 µM; stronger effect = higher value; strain carries analog-sensitive mutant Cbk1 kinase.
A short description of assay [15]: RAM signaling pathway blockade in yeast – S. cerevisiae, Pdr1DBD-CYC8 efflux-inhibited sensitized strain, primary screen (AID 1298;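 active = RAM network inhibition above 8.4% in each of two replicates, 3 SD over the compound average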;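 also: 0% = DMSO untreated cells without growth and 100% = 10 µM 1-NA-PP1 full growth; higher means more yeast growth rescued from 5-FOA killing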). To be noted: S. cerevisiae cbk1-as DSE1-URA3 strain, 5-FOA growth OD615, 2 d; at 50 µM; stronger effect = higher value.
Where [16] appears, read: H69AR cells + 2 uM doxorubicin, measured here: viability with 2 uM doxorubicin, stronger effect = lower value.
[17] abbreviates: H69AR cells, compound alone cytotoxicity.

Sequence of Receptor tyrosine-protein kinase erbB-2 (Homo sapiens) (P04626 whole entry, looked up): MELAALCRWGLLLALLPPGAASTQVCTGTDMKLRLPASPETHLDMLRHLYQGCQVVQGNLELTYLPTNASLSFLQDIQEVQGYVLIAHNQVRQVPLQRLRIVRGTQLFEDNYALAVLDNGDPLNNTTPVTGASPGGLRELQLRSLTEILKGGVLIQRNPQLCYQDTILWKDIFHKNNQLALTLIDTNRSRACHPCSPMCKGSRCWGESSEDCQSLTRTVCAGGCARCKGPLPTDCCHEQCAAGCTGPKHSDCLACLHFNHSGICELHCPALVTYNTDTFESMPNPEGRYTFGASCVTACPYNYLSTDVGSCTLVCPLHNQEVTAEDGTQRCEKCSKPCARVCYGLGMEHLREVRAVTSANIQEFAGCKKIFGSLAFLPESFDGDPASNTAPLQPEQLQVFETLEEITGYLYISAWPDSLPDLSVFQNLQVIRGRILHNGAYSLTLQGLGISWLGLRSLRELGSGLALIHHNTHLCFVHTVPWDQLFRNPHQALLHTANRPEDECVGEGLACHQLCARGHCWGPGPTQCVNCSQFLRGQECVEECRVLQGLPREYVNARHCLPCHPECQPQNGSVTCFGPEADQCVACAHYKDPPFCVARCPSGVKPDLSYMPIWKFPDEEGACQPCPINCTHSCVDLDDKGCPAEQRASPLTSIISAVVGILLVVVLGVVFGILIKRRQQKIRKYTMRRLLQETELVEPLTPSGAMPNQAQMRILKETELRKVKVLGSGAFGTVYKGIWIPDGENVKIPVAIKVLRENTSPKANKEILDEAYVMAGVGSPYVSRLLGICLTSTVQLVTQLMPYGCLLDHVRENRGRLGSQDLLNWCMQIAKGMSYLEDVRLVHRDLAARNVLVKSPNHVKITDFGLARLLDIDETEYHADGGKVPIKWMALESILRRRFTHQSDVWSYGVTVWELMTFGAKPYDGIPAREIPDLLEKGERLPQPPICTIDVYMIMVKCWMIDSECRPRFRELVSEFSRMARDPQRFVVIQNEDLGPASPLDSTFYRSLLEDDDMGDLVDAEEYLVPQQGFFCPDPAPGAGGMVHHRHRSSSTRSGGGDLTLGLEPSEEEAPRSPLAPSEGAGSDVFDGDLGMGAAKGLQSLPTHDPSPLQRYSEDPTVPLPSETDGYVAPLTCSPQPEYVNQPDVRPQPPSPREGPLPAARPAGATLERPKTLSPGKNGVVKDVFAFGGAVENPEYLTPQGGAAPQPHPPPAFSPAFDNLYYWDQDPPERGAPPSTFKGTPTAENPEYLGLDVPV

By viability is commonly meant a read-out of living cells in per cent, often relative to untreated cells. What is called inhibition is the relative decrease from the control value, in per cent. `O=C(NC1CCN(Cc2ccccc2)CC1)C1CCN(S(=O)(=O)c2cccc3cccnc23)CC1`: the viability in assay [1] is 96.5%; in assay [3], 96.5% (inactive); in assay [4] it was 86.9% (inactive); in [5], 102% (inactive); in assay [6] (setting [16]), 101%; in [6] (setting [17]), 102%. Further, the viability is 88.3% (inactive) in assay [12] and 96% (inactive) in assay [13]. For the same compound, the Her2 level in assay [2] is 97.5% (inactive). In addition, in assay [6] (H69AR cells + 2 uM doxorubicin), the differential viability (reversal) was 1.09% (inactive). Moreover, the inhibition in assay [7] is -0.13% (inactive); in assay [8] it was -2.62% (inactive); in [14], -0.18% (inactive). Besides, the values for the growth inhibition in [9] and in assay [10] were 5.75% (inactive) and 1.73% (inactive), respectively. Also, the viability increase in assay [11] was 1.84% (inactive). In [15], the RAM network inhibition was 1.59% (inactive).
With `Cn1c(C(=O)NCCN2CCN(c3ccccc3F)CC2)cc2c(=O)n(C)c3ccccc3c21`, the viability was 89% in assay [1]; 89% (inactive) in assay [3]; 70.3% (inactive) in assay [4]; 69.7% (inactive) in assay [5]; 72.5% in assay [6] (setting [16]); 69.7% in [6] (setting [17]). The figures for the viability in assay [12] and in assay [13] were 74.4% (inactive) and 73.2% (inactive), respectively. Further, in [2], the Her2 level was 73.5% (inactive). Also, the differential viability (reversal) in assay [6] (H69AR cells + 2 uM doxorubicin) was -2.84% (inactive). In addition, the inhibition in assay [7] is -1.03% (inactive); in assay [8], 2% (inactive); in [14] it was 0.115% (inactive). Also, the results for the growth inhibition in [9] and in assay [10] were -0.67% (inactive) and -2.32% (inactive), respectively. The viability increase in [11] was -2.38% (inactive). Besides, the RAM network inhibition in [15] is 0.11% (inactive).
Consider `CCn1c(=O)cc(OCC(=O)Nc2nc(C)cs2)c2ccccc21`, for which the viability in assay [1] is 83.5%; in assay [3], 83.5% (inactive); in assay [4], 61.6% (inactive); in assay [5] it was 94.8% (inactive); in assay [6] (setting [16]), 92.7%; in [6] (setting [17]), 94.8%. Moreover, the values for the viability in assay [12] and in [13] were 93.2% (inactive) and 86.9% (inactive), respectively. Moreover, the Her2 level in assay [2] is 84.5% (inactive). In assay [6] (H69AR cells + 2 uM doxorubicin), the differential viability (reversal) was 2.11% (inactive). For the same compound, the inhibition in assay [7] was -3.73% (inactive); in assay [8], -1.67% (inactive); in assay [14] it was 1.33% (inactive). For the same compound, the growth inhibition in [9] was -10.5% (inactive); in assay [10], -9.12% (inactive). The viability increase in assay [11] was -2.41% (inactive). Besides, in assay [15], the RAM network inhibition is 2.84% (inactive).
Take `CCc1ccccc1NC(=O)c1cnc2n(c1=O)CCS2`: the viability in [1] is 90.5%; in assay [3], 90.5% (inactive); in assay [4], 95% (inactive); in assay [5], 91.6% (inactive); in assay [6] (setting [16]) it was 88.1%; in assay [6] (setting [17]), 91.6%. Also, the figures for the viability in [12] and in assay [13] were 90.9% (inactive) and 97% (inactive), respectively. In [2], the Her2 level was 90% (inactive). Also, the differential viability (reversal) in assay [6] (H69AR cells + 2 uM doxorubicin) was 3.48% (inactive). The values for the inhibition in [7], in assay [8] and in [14] were -1.33% (inactive), -4.26% (inactive) and 1.32% (inactive), respectively. The figures for the growth inhibition in assay [9] and in [10] were -7.06% (inactive) and 1.6% (inactive), respectively. In addition, the viability increase in [11] is 3.48% (inactive). In assay [15], the RAM network inhibition is 5.66% (inactive).
`O=C(Nc1ccc2c(c1)OCCO2)c1cnc2n(c1=O)CCS2`: the viability is 85.5% in assay [1]; 85.5% (inactive) in assay [3]; 105% (inactive) in assay [4]; 79.4% (inactive) in assay [5]; 78.7% in assay [6] (setting [16]); 79.4% in assay [6] (setting [17]). The viability was 106% (inactive) in [12] and 104% (inactive) in [13]. Besides, the Her2 level in [2] was 80.5% (inactive). In addition, in assay [6] (H69AR cells + 2 uM doxorubicin), the differential viability (reversal) was 0.765% (inactive). Also, the inhibition in assay [7] was 0.93% (inactive); in [8], -2.95% (inactive); in assay [14], 1.6% (inactive). Also, the growth inhibition was -17.9% (inactive) in [9] and 2.96% (inactive) in assay [10]. For the same compound, in assay [11], the viability increase was 3.01% (inactive). Further, in assay [15], the RAM network inhibition is 4.19% (inactive).
